In experiment [1] the target is T1, Aspartate--tRNA(Asp/Asn) ligase (Mycobacterium tuberculosis (strain ATCC 25618 / H37Rv)) (UniProt P9WFW3). Note: in the data most compounds retested in dose-response had high values.
T1 sequence (whole entry): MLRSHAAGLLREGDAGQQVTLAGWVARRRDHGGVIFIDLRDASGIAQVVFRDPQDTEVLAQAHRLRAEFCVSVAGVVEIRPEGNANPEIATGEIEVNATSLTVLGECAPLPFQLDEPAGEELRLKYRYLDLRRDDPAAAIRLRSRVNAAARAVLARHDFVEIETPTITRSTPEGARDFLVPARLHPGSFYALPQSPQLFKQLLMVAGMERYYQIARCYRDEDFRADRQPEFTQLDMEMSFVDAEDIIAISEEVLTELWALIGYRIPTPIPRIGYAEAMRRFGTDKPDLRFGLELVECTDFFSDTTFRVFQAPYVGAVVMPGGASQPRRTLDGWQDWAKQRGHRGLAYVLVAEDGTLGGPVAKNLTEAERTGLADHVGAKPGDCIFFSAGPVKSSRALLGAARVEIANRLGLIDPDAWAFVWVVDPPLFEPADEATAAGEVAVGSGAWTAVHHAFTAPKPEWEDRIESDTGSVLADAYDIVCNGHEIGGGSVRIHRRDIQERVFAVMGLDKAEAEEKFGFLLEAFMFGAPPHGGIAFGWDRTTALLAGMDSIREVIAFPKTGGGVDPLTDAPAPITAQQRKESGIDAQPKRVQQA
In words: Assay for Asp RNA synthetase-1 from Mycobacterium tuberculosis. The class given is functional. The settings on record: 30 µM. Set-up: scale not given: direction of the effect not stated beside the values.

For experiment [2], the target named is Shiga toxin 2 (Escherichia coli O157:H7) (UniProt P09385+P09386). Briefly: E. coli 0.157:H7 Shiga Toxin SOP - stx2 screening assay. The class given is functional. Set-up: scale not given: direction of the effect not stated beside the values. The settings on record: 30 µM.

51 compounds from ChEMBL document CHEMBL3988442, “University of Dundee, Small-Polar-MMV Screening Library” (2021) can be followed below.

In the case of `CNC(=O)c1cccnc1Oc1ccccc1`, the results for the Percent Effect in experiment [1] and in experiment [2] were -3% and 8.4%, respectively.

Regarding `CNC(=O)CC1CCN(Cc2nc(-c3cccc(Cl)c3)oc2C)CC1`, the Percent Effect was 4.32% in experiment [1] and -21.3% in experiment [2].

Consider `CN(Cc1cn2ccccc2n1)C1CCCN(c2cccnn2)C1` (configuration not stated), for which the Percent Effect in experiment [1] is 3.45%; in experiment [2], -72.8%.

Take `Cc1ccc(CN(C)C(=O)CN2CCOC(Cn3cncn3)C2)o1` (configuration not stated): the Percent Effect was 2.6% in experiment [1] and -9.96% in experiment [2].

As to `COc1cc(C)nc(N2CCN(Cc3nccn3C)CC2)n1`, the figures for the Percent Effect in experiment [1] and in experiment [2] were -1.39% and -9.36%, respectively.

`COC(=O)c1ccc(N2CCN(C(=O)c3ccncc3)C(C)C2)cc1` (configuration not stated): the Percent Effect in experiment [1] was -2.26%; in experiment [2] it was -11.4%.

Take `CC(=O)N1CC(=O)N(c2ccccc2)CC12CCN(Cc1cccs1)C2` (configuration not stated): the results for the Percent Effect in experiment [1] and in experiment [2] were 2.3% and -33.9%, respectively.

Regarding `O=C(CCc1cscn1)NS(=O)(=O)c1ccc2c(c1)CCC2`, the values for the Percent Effect in experiment [1] and in experiment [2] were -2.03% and -1.33%, respectively.

For `CC1CCCCN1C(=O)CN1CCN(c2ccc3nncn3n2)CC1` (configuration not stated), the Percent Effect in experiment [1] was 0.945%; in experiment [2], -8.03%.

`CCCNC(=O)N1CCC(Oc2cc(C)ccc2F)(C(=O)O)CC1`: the figures for the Percent Effect in experiment [1] and in experiment [2] were -3.4% and 8.44%, respectively.

Take `Cc1noc(C)c1CN(C)CC1CCCN1c1cccnn1` (configuration not stated): the Percent Effect is -1.56% in experiment [1] and 14.9% in experiment [2].

As to `c1csc(-c2nc(CNC3CCc4ncnn4C3)co2)c1` (configuration not stated), the Percent Effect in experiment [1] is 1.3%; in experiment [2] it was -1.44%.

As to `c1ccc(OCc2ccncc2)c(CNC2CCc3ncnn3C2)c1` (configuration not stated), the Percent Effect in experiment [1] is -3.54%; in experiment [2], -62.8%.

As to `CN(C)CC1CSCCCN1C(=O)Nc1ccc(C(C)(C)C)cc1` (configuration not stated), the Percent Effect turned out to be 0.656% in experiment [1] and 11.6% in experiment [2].

As for `COc1cccc(-n2nnc(C(=O)N3CCCC3)c2C)c1`, the figures for the Percent Effect in experiment [1] and in experiment [2] were -2.63% and 5.03%, respectively.

For `CCOCC1CN(Cc2cnn(C)c2)Cc2ncn(CC3CC3)c21` (configuration not stated), the Percent Effect in experiment [1] amounted to 2.64%; in experiment [2] it was 3.02%.

Take `COc1cccc(CN2CCCC2c2c(C)nn(C)c2C)c1` (configuration not stated): the values for the Percent Effect in experiment [1] and in experiment [2] were 2.17% and -4.12%, respectively.

Turning to `CC(=O)N(Cc1noc(C)n1)C1CCN(CCOc2ccccc2)C1` (configuration not stated), the Percent Effect in experiment [1] was 2.87%; in experiment [2] it was -29.9%.

In the case of `Cc1nc2c(c(N3CC=CC3)n1)CCN(Cc1ccoc1)CC2`, the Percent Effect in experiment [1] was -8.35%; in experiment [2] it was -69.4%.

For `CN1CCN(Cc2ccccc2CNC(=O)c2ccc(Br)cc2F)CC1`, the Percent Effect is 2.64% in experiment [1] and -9.7% in experiment [2].

As to `O=C(NCc1ccco1)c1nn(C2CCS(=O)(=O)C2)c2c1CCCC2` (configuration not stated), the results for the Percent Effect in experiment [1] and in experiment [2] were -2.28% and 8.96%, respectively.

For `COc1cccc(CN2CCCC(Nc3cccc(F)c3)C2)c1O` (configuration not stated), the Percent Effect in experiment [1] is -1.31%; in experiment [2], 11.2%.

As for `COc1ccc(CN2C[C@@H]3COC[C@]3(COc3cccnc3)C2)cc1`, the Percent Effect in experiment [1] is -3.56%; in experiment [2] it was -5.5%.

In the case of `COc1ccc(C(CO)NC(=O)Nc2cccnc2)cc1` (configuration not stated), the Percent Effect in experiment [1] is -1.35%; in experiment [2], -19.2%.

On to `COc1cc(S(=O)(=O)N2CCc3ccc(F)cc32)cc(C(=O)O)c1OC`, for which the Percent Effect in experiment [1] was 1.4%; in experiment [2], 2.68%.

Take `Cn1cccc1C(=O)N1CCCN(CCCc2ccccc2)CC1`: the Percent Effect is 0.0912% in experiment [1] and -20.8% in experiment [2].

Take `COc1cccc(CNc2cnn(C)c(=O)c2Cl)c1`: the values for the Percent Effect in experiment [1] and in experiment [2] were -6.1% and 11.4%, respectively.

For the compound `Fc1ccccc1Cc1noc(CN2CCCC(CN3CCCC3)C2)n1` (configuration not stated), the Percent Effect in experiment [1] is -0.254%; in experiment [2] it was 11.5%.

Consider `COc1ccccc1OCC(=O)NCC(O)(c1ccccc1)C1CC1` (configuration not stated), for which the Percent Effect in experiment [1] was -1.26%; in experiment [2] it was 6.19%.

For `Cc1ccc(CN2CCC3(CC2)OC(C(=O)N(C)C)c2ccccc23)o1` (configuration not stated), the Percent Effect was 3.43% in experiment [1] and -27.1% in experiment [2].

In the case of `COc1ccc(C(=O)NCCCn2ccnc2)c(OC)n1`, the Percent Effect in experiment [1] was -1.77%; in experiment [2], -22.8%.

Take `c1ncn(CC2CN(Cc3noc(C4CC4)n3)CCO2)n1` (configuration not stated): the Percent Effect in experiment [1] was 0.367%; in experiment [2], -20.8%.

On to `Cn1nc(C2CN(C(=O)c3cscn3)C2)c2nccnc21`, for which the Percent Effect in experiment [1] came out at 2.04%; in experiment [2], 8.15%.

For `COCCO[C@H]1CCN(C(=O)c2ccc[nH]2)[C@H]1Cc1ccncc1`, the Percent Effect in experiment [1] was -0.0147%; in experiment [2], -2.78%.

For the compound `Cc1cc(C(=O)NCCn2nc3ccccn3c2=O)[nH]n1`, the Percent Effect is -1.59% in experiment [1] and -43.7% in experiment [2].

Consider `Cc1cc(C)c(CNC(=O)NCC(O)COc2ccccc2)c(=O)[nH]1` (configuration not stated), for which the Percent Effect in experiment [1] was determined as 4.61%; in experiment [2] it was 27.6%.

On to `O=C(CN1CCC(c2cccc(F)c2)C1)NCc1ccco1` (configuration not stated), for which the Percent Effect in experiment [1] was -0.144%; in experiment [2] it was -21.6%.

With `O=C(NC1CCN(c2snc3ccccc23)CC1)C1CCC1`, the Percent Effect in experiment [1] is 4.7%; in experiment [2], -22.1%.

Regarding `Cc1cc(NC(=O)N(CC2CCOC2)C2CC2)no1` (configuration not stated), the Percent Effect in experiment [1] is -10.9%; in experiment [2], -2.82%.

Regarding `c1csc(-c2noc(CCCN3CCCC3Cn3cccn3)n2)c1` (configuration not stated), the results for the Percent Effect in experiment [1] and in experiment [2] were -1.67% and 15.3%, respectively.

Consider `CNC(=O)c1cccc(C2CNCCN2C(C)=O)c1` (configuration not stated), for which the Percent Effect in experiment [1] was -2.04%; in experiment [2], -2.23%.

For `CN(C)CCN(C)C(=O)c1cnc2c(c1)nc(-c1ccccc1Cl)n2C`, the Percent Effect in experiment [1] came to 7.01%; in experiment [2] it was 9.89%.

Turning to `CCc1nc(CN2CCN(C(=O)CCc3ccccc3)CC2)cs1`, the Percent Effect was -4.18% in experiment [1] and -33.2% in experiment [2].

For the compound `Cc1ccc(C(=O)N2CCN(C(=O)Nc3ccccn3)CC2)o1`, the Percent Effect in experiment [1] stood at 4.09%; in experiment [2], 10.3%.

Take `Cc1ccc(CNC(=O)CN2CCN(CC(O)C3CC3)CC2)cc1` (configuration not stated): the Percent Effect in experiment [1] was 1.21%; in experiment [2], -15.5%.

Regarding `CCn1c(Nc2ccccc2OC)nc2c(C)nn(C)c2c1=O`, the results for the Percent Effect in experiment [1] and in experiment [2] were -3.4% and -16.8%, respectively.

For the compound `O=C1NCCN1C1CCN(CCc2cccs2)CC1`, the results for the Percent Effect in experiment [1] and in experiment [2] were -0.519% and 4.4%, respectively.

In the case of `CCC1=N[C@@]2(CC[C@@H]3CN(S(=O)(=O)CC(C)C)C[C@@H]32)C(=O)N1C`, the Percent Effect was 0.189% in experiment [1] and -1.16% in experiment [2].

On to `COc1ccc(Cl)cc1NCC(=O)NCCc1ccccn1`, for which the Percent Effect in experiment [1] is -0.954%; in experiment [2], 25.8%.

Regarding `Cc1nc(CN2CCCN(C(=O)C(C)OCC3CC3)CC2)cs1` (configuration not stated), the results for the Percent Effect in experiment [1] and in experiment [2] were -3.97% and -12.8%, respectively.

On to `CCc1c(C(=O)N2CCN(c3ncccn3)CC2)cnn1C(C)(C)C`, for which the Percent Effect is 3.62% in experiment [1] and 30.7% in experiment [2].
